Test results as given in PubChem BioAssay (EPA / NIEHS).
Records with an inconclusive call do not appear. Activity calls are given as the source filed them. Rule for the calls: active = hit-call score of the fitted dose curve at least 0.9, where 1 is the maximum; inconclusive = response in the unintended direction; inactive = score below 0.9.

target: human Thyroid Receptor alpha (THRa1), THRA (gene 7067) (UniProt P10827); assay: ATG_THRa1_TRANS: Attagene TRANS-FACTORIAL HepG2 Assay for human Thyroid Receptor alpha (THRa1) (AID 2283014)
Procedure: ATG_TRANS is a cell-based, multiplexed-readout assay that uses HepG2, a human liver cell line, with measurements taken at 24 hours after chemical dosing in a 24-well plate.ATG_THRa1_TRANS is one of 30 assay component(s) measured or calculated from the ATG_TRANS assay. It is designed to make measurements of mRNA induction, a form of inducible reporter, as detected with fluorescence intensity signals by Reverse transcription polymerase chain reaction (RT-PCR) and Capillary electrophoresis technology.Data from the assay component ATG_THRa1_TRANS was analyzed into 1 assay endpoint. This assay endpoint, ATG_THRa1_TRANS, was analyzed in the positive analysis fitting direction relative to DMSO as the negative control and baseline of activity. Using a type of inducible reporter, measures of mRNA for gain-of-signal activity can be used to understand the reporter gene at the transcription factor-level as they relate to the gene THRA. Furthermore, this assay endpoint can be referred to as a primary readout, because this assay has produced multiple assay endpoints where this one serves a reporter gene function. To generalize the intended target to other relatable targets, this assay endpoint is annotated to the nuclear receptor intended target family, where the subfamily is non-steroidal.
Human liver HepG2 cells are transiently transfected with multiple reporter transcription units (MRTUs) in 6-well plates using FuGene 6 reagent (Roche; 3 ml FuGene/1 mg DNA). The MRTU constructs are regulated by a cis-regulating element (promoter). […] A major difference between the CIS and TRANS system is that in CIS activities of endogenous TFs are measured, whereas the TRANS assay evaluates changes in activities of exogenous, chimeric NR-Gal4 proteins. […] At the end of 24 hour incubation, total RNA was isolated using TriZol reagent (Invitrogen). The isolated RNA is then reverse-transcribed using oligo(dT) primer and Mo-MLV reverse transcriptase (Invitrogen) with DNAse I (Ambion) treatment for 30 min. The one-tenth of the produced cDNA was amplified by PCR using Taq DNA polymerase (Invitrogen) and two reporter sequence-specific primers. The PCR products were fluorescently labeled by primer extension with 6-arboxyfluorescein (6-FAM) 5'-labeled reporter sequence-specific primer (2 min at 95 C, 20 s at 68 C and 10 min at 72 C) and these products were digested with 5U of HpaI (New England Biolabs) for 2h at 37 C. The fragments were purified using Qiaquick PCR columns (Qiagen), analyzed on an ABI 3130xL genetic analyzer (Applied Biosystems) with peak positions identified by using a set of X-rhodamine (ROX)-labeled MapMarker1000 molecular weight standards (BioVentures). The raw capillary electrophoresis data was processed using Attagraph software (Attagene).

human Thyroid Receptor alpha (THRa1), THRA (gene 7067), sequence (P10827 whole entry, looked up): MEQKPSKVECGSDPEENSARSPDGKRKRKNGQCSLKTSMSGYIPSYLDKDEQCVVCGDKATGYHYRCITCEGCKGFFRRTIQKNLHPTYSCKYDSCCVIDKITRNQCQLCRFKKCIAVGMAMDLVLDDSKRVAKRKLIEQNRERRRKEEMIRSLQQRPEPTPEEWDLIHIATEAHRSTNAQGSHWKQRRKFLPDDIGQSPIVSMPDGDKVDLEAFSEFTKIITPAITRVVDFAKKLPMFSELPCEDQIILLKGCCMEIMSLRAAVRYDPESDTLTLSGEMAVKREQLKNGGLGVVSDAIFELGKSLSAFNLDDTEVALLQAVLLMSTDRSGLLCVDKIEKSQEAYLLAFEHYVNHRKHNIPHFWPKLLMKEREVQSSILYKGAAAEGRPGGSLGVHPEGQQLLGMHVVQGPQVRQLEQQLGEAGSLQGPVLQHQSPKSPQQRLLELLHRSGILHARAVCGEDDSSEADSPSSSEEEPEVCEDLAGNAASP

Compound	outcome	AC50
CNCc1cc(F)ccc1Oc1ccc(Cl)c(Cl)c1	inactive	–
CC1(C)NC(=O)NC1=O	inactive	–
COc1cc(-c2nc(NC(=O)c3cc4cc(C)cc(C)c4n3CC(=O)O)sc2CCC2CCCCC2)c(OC)cc1Cl	inactive	–
Cc1ccc(N(C)C)cc1	inactive	–
Cc1cccc([N+](=O)[O-])c1C	inactive	–
Nc1ccc2c(c1)C(=O)c1ccccc1C2=O	inactive	–
Cc1ccccc1Cl	inactive	–
CCNc1cccc(C)c1	inactive	–
COCCOCCOC	inactive	–
CCCCCCC(=O)OCC	inactive	–
CC(=O)OCCOCCOCCOC(C)=O	inactive	–
Cc1ccc(C(C)C)c(O)c1	inactive	–
COc1cccc2c1C(=O)c1c(O)c3c(c(O)c1C2=O)C[C@@](O)(C(=O)CO)C[C@@H]3O[C@H]1C[C@H](N)[C@H](O)[C@H](C)O1	–	32.9 µM (active)
Nc1ccccc1N	inactive	–
COc1ccc(C)cc1N	inactive	–
O=C(OCCCCCOC(=O)c1ccccc1)c1ccccc1	inactive	–
CC(C)c1ccc(C(=O)N=C(N)N)cc1S(C)(=O)=O	inactive	–
Nc1nc(N)c2nc(CNc3ccc(C(=O)N[C@@H](CCC(=O)O)C(=O)O)cc3)cnc2n1	inactive	–
O=[N+]([O-])C(CO)(CO)CO	inactive	–
O=c1c(O)c(-c2ccc(O)c(O)c2)oc2cc(O)cc(O)c12	inactive	–
Cc1cc(NC(=O)C(=O)O)cc(C)c1Oc1ccc(O)c2c1CCC2	–	0.00869 µM (active)
CCCCCCOCCO	inactive	–
CCOc1ccc2c(c1)C(C)=CC(C)(C)N2	–	100 µM (active)
C1CCC(SSC2CCCCC2)CC1	inactive	–
Oc1ccc2ccccc2c1N=Nc1ccccc1	inactive	–
CCCCCCCCCCCCCCCC	inactive	–
Cc1ccc(C)c(O)c1C	inactive	–
Cc1cccc(C)c1O	inactive	–
C[C@]12C=CC(=O)C=C1CC[C@@H]1[C@@H]2C(=O)C[C@@]2(C)[C@H]1CC[C@]2(O)C(=O)CO	inactive	–
